{
  "source": "PubChem BioAssay AID2629",
  "about": "(Broad Institute, 2010)",
  "note": "Among all 320,000 compounds or so, about 1,900 (0.59%) were called active. Shown is part of a subset that was picked to be rich in actives. A number with no mark means an inactive call. Rule as the data show it: active = inhibition mostly above about 10% (no sharp cut-off); inactive = mostly below about 6.7%.",
  "data": [
    {"target": "Protein LANA1 (Human herpesvirus 8 type P (isolate GK18)) (UniProt Q9QR71)", "sequence (Q9QR71 whole entry, looked up)": "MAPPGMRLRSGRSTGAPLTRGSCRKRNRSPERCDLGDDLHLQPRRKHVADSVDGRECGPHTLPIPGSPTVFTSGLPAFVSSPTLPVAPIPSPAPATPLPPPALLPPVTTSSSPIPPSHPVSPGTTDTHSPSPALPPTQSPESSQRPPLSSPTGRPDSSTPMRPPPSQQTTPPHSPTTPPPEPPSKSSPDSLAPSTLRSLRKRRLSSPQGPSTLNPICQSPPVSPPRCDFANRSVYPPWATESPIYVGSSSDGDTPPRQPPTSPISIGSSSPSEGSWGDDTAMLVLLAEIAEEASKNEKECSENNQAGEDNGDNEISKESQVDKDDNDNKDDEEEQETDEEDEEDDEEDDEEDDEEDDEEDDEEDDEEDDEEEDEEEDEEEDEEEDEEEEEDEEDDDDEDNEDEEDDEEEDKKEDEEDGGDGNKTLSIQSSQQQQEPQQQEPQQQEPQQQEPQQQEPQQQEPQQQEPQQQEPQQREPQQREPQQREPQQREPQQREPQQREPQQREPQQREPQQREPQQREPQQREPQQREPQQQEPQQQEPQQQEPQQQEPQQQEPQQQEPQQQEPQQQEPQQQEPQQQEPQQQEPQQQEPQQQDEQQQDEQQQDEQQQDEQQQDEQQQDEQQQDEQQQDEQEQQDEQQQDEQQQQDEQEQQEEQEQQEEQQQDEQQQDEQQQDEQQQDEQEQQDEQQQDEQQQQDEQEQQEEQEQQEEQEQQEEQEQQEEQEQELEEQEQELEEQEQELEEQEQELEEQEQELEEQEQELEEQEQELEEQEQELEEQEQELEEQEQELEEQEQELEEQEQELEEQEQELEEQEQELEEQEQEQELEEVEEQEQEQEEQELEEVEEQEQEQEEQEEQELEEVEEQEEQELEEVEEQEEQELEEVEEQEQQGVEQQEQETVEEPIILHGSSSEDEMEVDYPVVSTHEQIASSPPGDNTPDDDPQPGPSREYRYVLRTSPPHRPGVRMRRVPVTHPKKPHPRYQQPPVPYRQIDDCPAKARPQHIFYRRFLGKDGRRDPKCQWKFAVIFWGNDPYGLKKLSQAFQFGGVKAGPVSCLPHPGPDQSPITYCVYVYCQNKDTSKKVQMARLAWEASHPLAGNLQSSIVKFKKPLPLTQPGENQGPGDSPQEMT", "assay": "blockers of LANA interaction with H2A/H2B – biochemical, FP readout, HTS, primary screen (AID 2629)", "settings": "cell-free LANA-H2A/H2B peptide, fluorescence polarization, active compounds read high, concentration not given here", "values": [
      {"molecule": "COc1ccc(C(=O)NC2CC2)cc1OC1CCN(Cc2cnn(C)c2)CC1", "inhibition": "2.53%"},
      {"molecule": "COc1ccc(C(CCN(Cc2ccc(OC)c(OC)c2)C(=O)CCl)c2ccccc2)cc1", "note": "(stereo unspecified)", "inhibition": "-1.72%"},
      {"molecule": "O=C(CN1CCCC1)Nc1sc2c(c1C(=O)Nc1ccccc1)CCCC2", "inhibition": "-9.6%"},
      {"molecule": "COc1ccc(S(=O)(=O)N2CCOCC2)cc1NC(=O)CSc1nnc(NC2CC2)s1", "inhibition": "-4.5%"},
      {"molecule": "O=C(CN1CCN(c2cccc(Cl)c2)CC1)Nc1ccc(S(=O)(=O)N2CCOCC2)cc1", "inhibition": "145% (active)"},
      {"molecule": "O=C(CP(=O)(c1ccccc1)c1ccccc1)N1CCOCC1", "inhibition": "14.6% (active)"},
      {"molecule": "Nc1ncc(CN2CCCC(C(=O)Nc3ccc(-c4ccco4)cc3)C2)cn1", "note": "(stereo unspecified)", "inhibition": "3.49%"},
      {"molecule": "Oc1ccc(N2CCN(C(=S)NCc3ccccc3)CC2)cc1", "inhibition": "-0.124%"},
      {"molecule": "Cc1ccc(S(=O)(=O)NC[C@H]2O[C@@H](n3cnc4c(N)ncnc43)[C@H](O)[C@@H]2O)s1", "inhibition": "-71.8%"},
      {"molecule": "CC1(C(=O)O)CCC(C(=O)Nc2ccc(Cl)c(Cl)c2)C1(C)C", "note": "(stereo unspecified)", "inhibition": "-7.06%"},
      {"molecule": "Cc1nnc(NC2=NCCCCC2)o1", "inhibition": "4.02%"},
      {"molecule": "Oc1ccc(-c2onc3ccc(Cl)cc23)cc1", "inhibition": "3.12%"},
      {"molecule": "C=CCC[C@@H](Cc1ccc(F)cc1)C(=O)OC[C@H](Cc1c[nH]c2ccccc12)NC(=O)[C@@H](CC=C)CC(=O)N(CCO)Cc1ccccc1", "inhibition": "3.67%"},
      {"molecule": "COC(=O)[C@H](Cc1ccccc1)NC(=O)[C@@H]1C[C@H]1[C@@H](NC(=O)OCc1ccccc1)c1ccccc1", "inhibition": "14.2% (active)"},
      {"molecule": "COc1cc(C(=O)Nc2ncccc2C)ccc1OCC(=O)N1CCOCC1", "inhibition": "-0.868%"},
      {"molecule": "CCc1c(O)cc2n(c1=O)-c1ccccc1C2(C)C", "inhibition": "5.7%"},
      {"molecule": "Cc1ccc(CNC(=O)c2c(-c3ccccc3)noc2C)cc1", "inhibition": "-3.29%"},
      {"molecule": "Cc1onc(-c2ccccc2Cl)c1C(=O)N(Cc1ccc(N(C)C)cc1)C(C)C", "inhibition": "12.7% (active)"},
      {"molecule": "COc1ccc(-c2nc(N)sc2C2(O)C(=O)Nc3c(Br)cc(F)cc32)cc1OC", "note": "(stereo unspecified)", "inhibition": "-10.7%"},
      {"molecule": "O=C(NCC12CC3CC(C1)CC(CNC(=O)N1CCCC1)(C3)C2)N1CCCC1", "inhibition": "-3.32%"},
      {"molecule": "CC(C)(C)OC(=O)C[C@@H]1C/C=C\\C[C@@H](CC(=O)N[C@H](CO)Cc2ccccc2)C(=O)NCCOC1=O", "inhibition": "-192%"},
      {"molecule": "COc1cc(NC(=O)COC(=O)CSc2ccc3ccccc3c2)c(C)cc1[N+](=O)[O-]", "inhibition": "10.3% (active)"},
      {"molecule": "CC(=O)NC12CC3CC(C1)CC(C(=O)N1CCN(C(=O)c4ccco4)CC1)(C3)C2", "inhibition": "-0.808%"},
      {"molecule": "COc1c(Br)cc2c(C)c(C(=O)N3CCOCC3)oc2c1Br", "inhibition": "-7.01%"},
      {"molecule": "CCNC(=O)c1cccc(NC(=O)C2CC(=O)N(CCc3ccccc3)C2)c1", "note": "(stereo unspecified)", "inhibition": "75.8% (active)"},
      {"molecule": "Cc1cc(C)n(CCNC(=O)CC2C(=O)NCCN2Cc2ccc(C)o2)n1", "note": "(stereo unspecified)", "inhibition": "4.74%"},
      {"molecule": "CCc1ccccc1NC(=O)CN(C)C(=O)c1cc(C2CC2)nn1-c1ccccc1", "inhibition": "-3.11%"},
      {"molecule": "CCOC(=O)c1nc(C)n(-c2ccc(Cl)cc2Cl)n1", "inhibition": "-1.22%"},
      {"molecule": "COc1ccc(N2CCN(Cc3ccc(Br)s3)CC2)cc1", "inhibition": "0.937%"},
      {"molecule": "CC(O)c1ccc(OCCN(C)c2ccccn2)cc1", "note": "(stereo unspecified)", "inhibition": "0.184%"},
      {"molecule": "O=C(COc1ccc(Cl)cc1)NCCSc1ccccc1", "inhibition": "-4.08%"},
      {"molecule": "CC(OC(=O)c1ccc2noc(-c3ccccc3)c2c1)C(N)=O", "note": "(stereo unspecified)", "inhibition": "-5.93%"},
      {"molecule": "Cc1ccccc1CN1C(=O)c2ccccc2Sc2ccc(C(=O)NCCCN3CCOCC3)cc21", "inhibition": "19.6% (active)"},
      {"molecule": "COc1ccc(C)cc1S(=O)(=O)N(CC(=O)Nc1cccc([N+](=O)[O-])c1)c1ccc(C)cc1", "inhibition": "-2.08%"},
      {"molecule": "O=C(CN1CCN(c2ccccc2O)CC1)NC(=O)NCc1ccccc1", "inhibition": "2.65%"},
      {"molecule": "Cc1cccn2c(=O)c3cc(C(=O)NC4CCCCC4)sc3nc12", "inhibition": "32.6% (active)"},
      {"molecule": "C[C@H](NC(=O)c1ccccc1Cl)C(=O)OCC(=O)N1CCN(c2ccccc2)CC1", "inhibition": "41% (active)"},
      {"molecule": "CCCCSc1[nH]c(=O)c(C(=O)OCC)cc1C#N", "inhibition": "3.53%"},
      {"molecule": "COc1ccc(N2CCN(C(=O)CCNC(=O)c3ccc(Br)cc3)CC2)cc1", "inhibition": "-8.47%"},
      {"molecule": "COc1ccc(CCc2nnc(CCC(=O)NCc3cnn(-c4ccccc4C)c3)o2)cc1", "inhibition": "16.6%"},
      {"molecule": "COc1ccc2c(C)cc3nnnn3c2c1", "inhibition": "6.55%"},
      {"molecule": "CC(C)C(=O)Nc1ccc2c3c(cccc13)CC2", "inhibition": "22.9% (active)"},
      {"molecule": "COc1ccc([N+](=O)[O-])cc1N(CC(O)CN(CC(C)C)CC(C)C)S(=O)(=O)c1ccc(C)cc1", "note": "(stereo unspecified)", "inhibition": "1.46%"},
      {"molecule": "O=C(COC(=O)c1n[nH]c2ccccc12)Nc1ccccc1Br", "inhibition": "-3.41%"},
      {"molecule": "CS(=O)(=O)N(Cc1ccccc1Cl)c1ccc(C(=O)NCc2cccnc2)cc1", "inhibition": "3.45%"},
      {"molecule": "COc1ccc(C(=O)Nc2c(N)nc(SCC(=O)Nc3ccc(C(C)=O)cc3)[nH]c2=O)cc1", "inhibition": "2.95%"}
    ]}
  ]
}
